Test results reported in PubChem BioAssay (EPA / NIEHS).
Results filed as inconclusive are left out. Where a structure was tested more than once in an assay, its records may differ in their call. The source made the active and inactive calls. The calls were made as follows: active = hit-call score of the fitted dose curve at least 0.9, where 1 is the maximum; inconclusive = response in the unintended direction; inactive = score below 0.9.

Test: ACEA_ER_AUC_viability: ACEA Biosciences xCELLigence Real-Time Cell Analysis on Estrogen Receptor Agonism for Viability (AID 2283782);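 also: hit means loss of impedance signal meaning reduced cell growth or viability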
Outline: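 Continuous-exposure impedance cell analysis uses T-47D cells in charcoal-stripped serum, eight 1:4 dilutions topping at 100 uM final, biological duplicate. Area under the growth curve at 80 h is fitted against DMSO baseline.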

Question: With `O=C(O)C(F)(F)C(F)(F)C(F)(F)C(F)(F)C(F)(F)C(F)(F)C(F)(F)C(F)(F)C(F)(F)C(F)(F)C(F)(F)C(F)(F)C(F)(F)F` as the compound, how does the AC50 read?
Answer: 2.91 µM (active)

Question: For `CO[Si](OC)(c1ccccc1)c1ccccc1`, which AC50 is on record?
Answer: 79.9 µM (active)

Question: Which outcome does the source give for `O=S(=O)(O)C(F)(F)C(F)(F)C(F)(F)C(F)(F)C(F)(F)C(F)(F)C(F)(F)F` here?
Answer: inactive

Question: Which outcome does the source give for `FC(F)(F)C(F)(F)CNCC(F)(F)C(F)(F)F` here?
Answer: inactive

Question: With `FC1CC(F)(F)C(F)(F)C1(F)F` (centres undefined) as the compound, how does the outcome read?
Answer: inactive

Question: Which AC50 does the source give for `CC(C)c1ccccc1N` here?
Answer: 50 µM (active)

Question: For `CCCCCCCCCCCCCCCC[N+](C)(C)Cc1ccccc1`, which AC50 is on record?
Answer: 3.4 µM (active)

Question: Which AC50 does the source give for `O[Si](c1ccccc1)(c1ccccc1)c1ccccc1` here?
Answer: 196 µM (active)

Question: For `c1ccc(-c2ccccc2-c2ccccc2)cc1`, which AC50 is on record?
Answer: 78.7 µM (active)

Question: Which outcome does the source give for `C=CC(F)(F)C(F)(F)C(F)(F)C(F)(F)C(F)(F)C(F)(F)C(F)(F)C(F)(F)C=C` here?
Answer: inactive

Question: Which outcome does the source give for `CC(C)(C)C(=O)CC(=O)C(F)(F)C(F)(F)C(F)(F)F` here?
Answer: inactive

Question: For `CC(=O)Nc1ccc(N=Nc2cc(C)ccc2O)cc1`, which outcome is on record?
Answer: inactive

Question: Which AC50 does the source give for `CC(C)=CCCC(C)CCOC(=O)C(C)C` (centres undefined) here?
Answer: 50 µM (active)

Question: With `O=C(O)C(F)(F)C(F)(F)C(F)F` as the compound, how does the outcome read?
Answer: inactive

Question: With `FC(F)(I)C(F)(F)C(F)(F)C(F)(F)I` as the compound, how does the AC50 read?
Answer: 129 µM (active)

Question: With `CCCCCCS` as the compound, how does the AC50 read?
Answer: 50 µM (active)

Question: With `OCC(F)(F)C(F)(F)C(F)(F)C(F)(F)C(F)(F)C(F)F` as the compound, how does the outcome read?
Answer: inactive

Question: Which AC50 does the source give for `Cc1ccc(S(=O)(=O)OCC(F)(F)C(F)(F)C(F)(F)C(F)(F)C(F)(F)C(F)F)cc1` here?
Answer: 0.00308 µM (active)

Question: Which outcome does the source give for `CCCCOCCOCCOC(=O)CCCCC(=O)OCCOCCOCCCC` here?
Answer: inactive

Question: With `CCCCCCCOC(=O)c1ccccc1C(=O)OCCCCCCC` as the compound, how does the outcome read?
Answer: inactive

Question: For `FC(F)(F)C(F)(F)C(F)(F)C(F)(F)C(F)(F)C(F)(F)C(F)(F)Br`, which outcome is on record?
Answer: inactive

Question: Which outcome does the source give for `CCc1ccc(C(c2ccc(CC)cc2)C(Cl)Cl)cc1` here?
Answer: inactive

Question: With `COC(=O)CCC(F)(F)C(F)(F)C(F)(F)C(F)(F)F` as the compound, how does the outcome read?
Answer: inactive

Question: With `OCC(F)(F)C(F)(F)C(F)(F)F` as the compound, how does the outcome read?
Answer: inactive

Question: For `O=C(O)C(F)(F)C(F)(F)C(F)(F)C(F)(F)C(F)(F)C(F)(F)C(F)(F)C(F)(F)C(F)(F)C(F)(F)C(F)(F)C(F)(F)F`, which AC50 is on record?
Answer: 19.3 µM (active)

Question: For `O=C(O)C(F)(OC(F)(F)C(F)(OC(F)(F)C(F)(F)C(F)(F)F)C(F)(F)F)C(F)(F)F` (centres undefined), which outcome is on record?
Answer: inactive

Question: For `O=S(=O)(OCC(F)F)C(F)(F)F`, which outcome is on record?
Answer: inactive

Question: Which AC50 does the source give for `CCN(CC)c1ccc2c(C)cc(=O)oc2c1` here?
Answer: 17.1 µM (active)

Question: Which outcome does the source give for `FC(F)(F)C(F)(F)C(F)(F)C(F)(F)C(F)(F)CCI` here?
Answer: inactive

Question: For `Cc1cccc(N(C)C)c1`, which AC50 is on record?
Answer: 25.6 µM (active)

Question: Which outcome does the source give for `CCc1c(Br)c(Br)c(Br)c(Br)c1Br` here?
Answer: inactive

Question: With `O=C(O)C(F)(F)C(F)(F)F` as the compound, how does the outcome read?
Answer: inactive

Question: With `C=CC(=O)OCC(F)(F)C(F)(F)C(F)(F)C(F)(F)C(F)(F)C(F)(F)C(F)(F)F` as the compound, how does the outcome read?
Answer: inactive

Question: Which outcome does the source give for `O=C(O)C(F)(OC(F)(F)C(F)(OC(F)(F)C(F)(OC(F)(F)C(F)(F)C(F)(F)F)C(F)(F)F)C(F)(F)F)C(F)(F)F` (centres undefined) here?
Answer: inactive

Question: Which outcome does the source give for `C=C(C)C(=O)OCC(F)(F)C(F)(F)C(F)(F)C(F)(F)C(F)(F)C(F)(F)C(F)(F)F` here?
Answer: inactive

Question: For `O=C(Cl)C(F)(F)C(F)(F)C(F)(F)C(F)(F)C(F)(F)C(F)(F)C(F)(F)C(F)(F)F`, which AC50 is on record?
Answer: 127 µM (active)

Question: Which outcome does the source give for `FC(F)(F)C(F)(F)C(F)(F)C(F)(F)C(F)(F)C(F)(F)C(F)(F)C(F)(F)CCS` here?
Answer: inactive

Question: With `Nc1ccc(S(=O)(=O)Nc2nccs2)cc1` as the compound, how does the AC50 read?
Answer: 26 µM (active)

Question: And the outcome?
Answer: inactive
